Assay results published in ChEMBL document CHEMBL3988442, “University of Dundee, Small-Polar-MMV Screening Library” (2021).

Legend:
[1] = molecular target: T1, Aspartate--tRNA(Asp/Asn) ligase (Mycobacterium tuberculosis (strain ATCC 25618 / H37Rv)) (UniProt P9WFW3); test: Assay for Asp RNA synthetase-1 from Mycobacterium tuberculosis; type: functional; design: scale not given: direction of the effect not stated beside the values; details: 30 µM; note: in the data most compounds retested in dose-response had high values
T1 sequence (whole entry): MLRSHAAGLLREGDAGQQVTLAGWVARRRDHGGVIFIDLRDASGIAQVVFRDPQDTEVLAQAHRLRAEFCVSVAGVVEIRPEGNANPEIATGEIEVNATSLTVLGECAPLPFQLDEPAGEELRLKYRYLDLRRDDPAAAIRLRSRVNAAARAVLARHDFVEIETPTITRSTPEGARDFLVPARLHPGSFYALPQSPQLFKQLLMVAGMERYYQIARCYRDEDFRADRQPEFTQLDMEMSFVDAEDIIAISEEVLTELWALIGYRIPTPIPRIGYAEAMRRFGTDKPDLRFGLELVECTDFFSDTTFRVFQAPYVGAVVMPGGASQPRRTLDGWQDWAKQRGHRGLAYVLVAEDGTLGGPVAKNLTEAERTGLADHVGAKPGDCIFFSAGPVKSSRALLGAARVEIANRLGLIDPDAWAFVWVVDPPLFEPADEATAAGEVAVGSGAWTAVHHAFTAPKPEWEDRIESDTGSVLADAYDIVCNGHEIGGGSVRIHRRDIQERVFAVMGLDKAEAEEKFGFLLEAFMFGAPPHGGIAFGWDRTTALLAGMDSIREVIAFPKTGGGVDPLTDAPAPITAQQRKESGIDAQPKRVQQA

[2] = molecular target: Shiga toxin 2 (Escherichia coli O157:H7) (UniProt P09385+P09386); test: E. coli 0.157:H7 Shiga Toxin SOP - stx2 screening assay; type: functional; design: scale not given: direction of the effect not stated beside the values; details: 30 µM

Compound | Percent Effect [1] [%] | Percent Effect [2] [%]
CC(=O)N(Cc1ncc(C)o1)C1CCN(Cc2noc(C)n2)C1 (stereo not drawn) | 5.42 | 4.63
COc1c(C)cnc(CN2CCOC(Cn3nc(C)nc3C)C2)c1C (stereo not drawn) | 1.63 | 8.19
COCc1cccc(CNCc2c(C)nn(C)c2N(C)C)c1 | 6.21 | 1.1
NC(=O)Cc1ccc(NC(=O)C2CCOCC2)cc1 | 1.11 | 20.8
CCn1cnnc1CNC(=O)N(C)Cc1ccc(F)c(F)c1 | -2.12 | 18.2
CN(C)C(=O)[C@@H]1CCO[C@@H]2CCN(Cc3ccccc3)C[C@@H]21 | 2.24 | -27
Cc1nn(C)c(N2CCOCC2)c1CNCc1ccnc(N(C)C)c1 | -1.27 | 25.6
O=C(COCc1ccccc1)N1CCCC(n2cncn2)C1 (stereo not drawn) | -3.66 | 22.6
COc1cccc(CN2CCCC2c2c(C)nn(C)c2C)c1 (stereo not drawn) | 2.17 | -4.12
COc1ccc(CS(=O)(=O)CC(=O)NCC2CC2)cc1F | 3.98 | -12.5
O=S(=O)(N(Cc1ccccn1)C1CC1)N1CCCC1c1ccco1 (stereo not drawn) | 2.62 | -10.3
CN(C)C(CNC(=O)c1cc2c([nH]c1=O)CCCC2=O)c1ccsc1 (stereo not drawn) | 2.97 | -21.1
Cc1cccc(COC[C@]23COC[C@H]2CN(C(=O)c2ccsc2)C3)n1 | 1.56 | 7.59
O=C(c1cc(C2CC2)[nH]n1)N1CCCC(n2cncn2)C1 (stereo not drawn) | -3.08 | 12.1
Cc1ncsc1C(=O)NC1CCN(Cc2ccc(C#N)cc2)CC1 | 1.55 | -28.6
Cn1cc(CNCCn2cccn2)c(-c2cccnc2)n1 | 1.65 | -0.247
O=C(NCC1CC1)C1CN(C(=O)c2cccs2)CC12CCOCC2 (stereo not drawn) | 5.88 | 0.242
Cc1cc(C(=O)N2CC[C@@H]3CN(c4ncccn4)CCO[C@@H]3C2)c(C)o1 | 7.23 | -7.5
CC(C)CCn1[nH]c(CNc2ccccc2)nc1=O | 5.27 | -8.36
